Source: PubChem BioAssay AID777 (Sanford-Burnham Center for Chemical Genomics, 2007)
Out of some 96,000 compounds screened, about 19,000 (20%) were called active. A selection follows. Unmarked numbers belong to inactive results.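 Rule for the calls: active = blocking of liver enzyme CYP2C9 beyond about 50% at 5 µM (limit read from the data); inactive = the rest.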

Target: Cytochrome P450 2C9 (Homo sapiens) (UniProt P11712)
Test: blockers of cytochrome P450 2C9 activity – biochemical, luminescence, ADME assay, primary screen (AID 777)
Details: CYP2C9 Supersomes, luciferin-H conversion, at 5 µM, stronger effect = higher value

Chain of Cytochrome P450 2C9 (Homo sapiens) (P11712 whole entry, looked up): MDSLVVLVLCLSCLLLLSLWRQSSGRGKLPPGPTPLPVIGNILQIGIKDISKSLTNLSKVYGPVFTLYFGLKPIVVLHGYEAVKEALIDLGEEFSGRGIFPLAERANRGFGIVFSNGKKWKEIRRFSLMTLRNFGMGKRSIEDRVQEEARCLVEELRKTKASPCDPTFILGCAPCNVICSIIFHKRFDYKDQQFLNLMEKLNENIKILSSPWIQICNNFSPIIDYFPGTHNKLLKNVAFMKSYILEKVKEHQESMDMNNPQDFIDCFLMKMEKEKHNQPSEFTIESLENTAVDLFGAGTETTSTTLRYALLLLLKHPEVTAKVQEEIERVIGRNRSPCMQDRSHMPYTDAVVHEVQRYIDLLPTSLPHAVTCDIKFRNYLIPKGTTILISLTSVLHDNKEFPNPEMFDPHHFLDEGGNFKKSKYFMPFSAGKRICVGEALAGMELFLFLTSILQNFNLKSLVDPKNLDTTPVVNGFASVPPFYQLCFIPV

SMILES | inhibition
O=c1onc(-c2cccs2)n1Cc1ccccc1 | 4.9%
CC(C)C(C)NC(=O)COc1ncnc2ccccc12 (stereo unspecified) | 14.1%
O=C1C2(c3ccccc3)CN(CCCO)CC1(c1ccccc1)CN(CCCO)C2 | 7.8%
CCOc1cc(CO)ccc1OCC(=O)N1CCCCC1 | -19.8%
CN=C1S/C(=C\c2ccc(Sc3ccc(Cl)cc3)o2)C(=O)N1C | 29.4%
COc1cccc(Nc2ncccc2C(=O)O)c1 | -5.5%
Cn1c(=O)c2c(SCC(=O)N3CCOCC3)nc(C3CC3)nc2n(C)c1=O | 8.1%
CCOc1ccccc1NC(=O)C1CCN(S(=O)(=O)c2c(C)nn(C)c2C)CC1 | -30.6%
O=C(Nc1nc2ccc(S(=O)(=O)N3CCCC3)cc2s1)C1CCCO1 (stereo unspecified) | 46.1%
COC(=O)CN(c1cccc(C(C)=O)c1)S(C)(=O)=O | 40.7%
COc1ccccc1C(=O)N1CCNC(=O)C1CC(=O)Nc1ccc(Cl)cc1 (stereo unspecified) | 27.9%
Cc1cccc(NC(=O)CSc2nnc(-c3ccco3)o2)c1 | 29.1%
CCOC(=O)C1Sc2[nH]c(=O)sc2C(c2ccc(Cl)cc2)C1C(=O)OCC (stereo unspecified) | 5.6%
CCOc1ccc(N=C2SC(C(=O)O)CC(=O)N2C)cc1 (stereo unspecified) | -4.3%
CCCn1c(O)c(CN2CCCC(C)C2)c(C)c(C#N)c1=O (stereo unspecified) | 5.2%
N#C/C(=C1/CCCN1)c1ccccn1 | 7.3%
CCOC(=O)NNC(=O)c1ccc(Cl)cc1 | 1.4%
Cc1ccc(OC(=O)c2ccccc2C(=O)OCC(F)(F)C(F)F)cc1 | 84.1% (active)
O=C1c2ccccc2C(=O)N1CCc1nn[nH]n1 | 0.5%
CC1CN(C2CCCCC2)c2nc3c(c(=O)n(C)c(=O)n3C)n2C1 (stereo unspecified) | 82.2% (active)
CCn1c(CSc2nncn2-c2ccc(OC)cc2)nc2cc(S(=O)(=O)N(C)C)ccc21 | 50.1% (active)
N#Cc1c2c(c(N3CCN(CCO)CC3)n3c1nc1ccccc13)CCCC2 | 58.2% (active)
Cn1c(=O)n(C)c(=O)n(CC(=O)N2CCCCC2)c1=O | -13.7%
O=C(Nc1cccc2cccnc12)c1cccc(N2C(=O)CCC2=O)c1 | -71.6%
CN1/C(=C\C=C2\N=C(c3ccc(F)cc3)OC2=O)C(C)(C)c2ccccc21 | 64.7% (active)
O=C(CN1CCN(CC(=O)Nc2ccc3c(c2)OCO3)CC1)Nc1ccc(F)cc1 | 33.1%

SMILES | inhibition
O=C(COC(=O)c1n[nH]c2ccccc12)NCc1ccccc1 | 41.3%
O=C(C(Cc1ccccc1)n1cccc1)N1CCN(C2CCCCC2)CC1 (stereo unspecified) | 94% (active)
Cc1cc(C(=O)N2CCN(c3ccccn3)CC2)c(C)o1 | 12.4%
Nc1ccc(Nc2ccccc2)cc1 | 12.1%
C#CCNc1nc(C(C)C)nc2c1nnn2Cc1ccccc1F | 40.2%
CCCCCCOc1ccc(OC(=O)c2cccnc2)cc1 | 10%
COc1ccc(Nc2oc(-c3ccccc3Cl)nc2C#N)cc1 | 47%
COc1ccc(C2C=C(c3ccc(Br)cc3)Nc3nc(NS(C)(=O)=O)nn32)cc1 (stereo unspecified) | -11.7%
O=C(Nc1ccccc1)Nc1ccccc1C(=O)NCc1ccco1 | 88.1% (active)
Cc1cccc(NC(=O)c2ccccc2NC(=O)C(C)(C)C)n1 | 11.7%
CC(Sc1nnc(Cc2ccc([N+](=O)[O-])cc2)o1)C(N)=O (stereo unspecified) | -1.5%
Cc1cccc(NC(=O)CSC(N)=O)c1C | 7.1%
CC(C)OC(=O)c1cc(NC(=O)C2C3CCC(O3)C2C(=O)O)cc(C(=O)OC(C)C)c1 (stereo unspecified) | 79.4% (active)
CCCCc1cc(=O)oc2cc(C)cc(OCc3nn[nH]n3)c12 | 67.5% (active)
CC1Cc2cc(/C(O)=C3\C(=O)C(=O)N(CCN4CCOCC4)C3c3ccccc3F)ccc2O1 (stereo unspecified) | 0.8%
COc1ccccc1NC(=O)c1ccc2nc(N3C(=O)CCC3=O)sc2c1 | -32%
COc1ccc(NC(=S)N2N=CCC2c2ccccc2)cc1 (stereo unspecified) | 10.8%
CCCc1ccc(-c2csc(NC(=O)Cc3cccs3)n2)cc1 | 42.2%
C=CCSc1nc2c(c(=O)[nH]1)C(C(C)C)C(C#N)=C(N)O2 (stereo unspecified) | 17.7%
COc1ccc2[nH]c3ccc(OC)cc3c2c1 | 26.8%
O=C(Nc1ncc2c(n1)-c1ccccc1OC2)c1ccc(Cl)cc1 | 25.3%
CCCS(=O)(=O)Nc1c(C(=O)O)[nH]c2ccccc12 | 33.7%
Cc1ccc(C2CC2C(=O)NN)cc1 (stereo unspecified) | 15.8%
O=C1c2ccccc2C(=O)c2c1cccc2N1CCN(Cc2ccccc2)CC1 | 64.6% (active)
CCC(Oc1ccccc1)C(=O)NCc1cccnc1 (stereo unspecified) | 8.8%
O=C(Nc1nccs1)c1cc(S(=O)(=O)N2CCOCC2)c(Cl)cc1Cl | 15.1%

SMILES | inhibition
O=S(=O)(N1CCCCC1)N1CCNCC1 | -27.8%
Cc1ccccc1CN1CCN(CC(=O)NCc2ccccn2)C1=O | -9.3%
O=C(Cn1cc(-c2nnnn2-c2ccc(Cl)cc2)c(=O)c2ccccc21)c1ccccc1 | -11.4%
O=c1cc(Cn2nnc(-c3ccc(Cl)cc3)n2)nc2sccn12 | 63.5% (active)
CC(c1ccccc1)n1c(NCCCn2ccnc2)nc2c1c(=O)[nH]c(=O)n2C (stereo unspecified) | 96.2% (active)
CCc1ccc(N2CC(C(=O)NC3=NCCS3)CC2=O)cc1 (stereo unspecified) | 27.4%
COc1cc(N2CCCC2)c(OC)cc1/C=C(/C#N)c1cccc(Br)c1 | 67.5% (active)
CCN1C(=O)C(CC(=O)Nc2cc(C)ccc2C)SC1=Nc1ccc(S(N)(=O)=O)cc1 (stereo unspecified) | 90.8% (active)
COc1ccc(Cl)cc1C(=O)Nc1ccc(N(C)C(C)=O)cc1 | -206%
CC1CCN(C(=O)Cn2cc(C(=O)c3ccco3)c3ccccc32)CC1 | 28.3%
CC(C)NS(=O)(=O)c1ccc(CCC(=O)N2CCOCC2)cc1 | 0%
Cc1cccc(C(=O)Nc2nnc(Cc3c[nH]c4ccccc34)s2)c1 | -4.3%
CSCC[C@H](NC(=O)NCCc1ccc(F)cc1)C(=O)O | 14.5%
Cc1ccc(C(C(=O)NC2CCCC2)N(Cc2ccco2)C(=O)CCC(=O)Nc2ccccn2)cc1 (stereo unspecified) | 28.7%
O=C(Nc1ccc2c(c1)OCCO2)C1CCCN(c2ncccn2)C1 (stereo unspecified) | -3.8%
O=C(c1ccc(-n2cnnn2)cc1)N1CCN(C(c2ccccc2)c2ccccc2)CC1 | 83.4% (active)
CCN(CC)CCNC(=O)CCCCCn1c(=O)[nH]c2cc(C(=O)OC)ccc2c1=O | 2.6%
CCOC(=O)N1CCN(C(=O)c2ccc(CN(c3ccc(C)c(C)c3)S(C)(=O)=O)cc2)CC1 | 71.2% (active)
CC(CNc1ccc([N+](=O)[O-])cc1)NC(=O)c1ccccc1Br (stereo unspecified) | 70.7% (active)
CCOC(=O)c1[nH]cnc1C(=O)NC1CCCCC1 | 28.5%
CCCc1cc(=O)n2[nH]c(SCc3ccccc3)nc2n1 | 43.9%
Fc1ccccc1/C=C1\CCCC2=C1Nc1ncnn1C2c1ccccc1F (stereo unspecified) | 43.9%
Fc1ccc2nc(-c3ccccc3)nc(SCc3nnc(-c4ccccc4)o3)c2c1 | 76.7% (active)
CCCCn1c(=S)[nH]c2cc(S(=O)(=O)N3CCCCC3)ccc21 | 64.3% (active)
Cc1cccc2c(=O)n3c(nc12)CCCCC3 | 21%
Cc1cc(Cl)ccc1N1C(=O)CC(SCCC(=O)O)C1=O (stereo unspecified) | 35.2%

SMILES | inhibition
Cc1ccc(C(=O)N2CCCC2)c(F)c1F | 6.3%
CSCCC(NC(=O)c1ccco1)C(=O)OCC(=O)Nc1ncc(Cl)c(C)c1Cl (stereo unspecified) | 24.2%
O=C1C(Cl)=C(N2CCOCC2)C(=O)N1c1ccccc1 | 5%
CN(Cc1ccccc1)C(=O)CCNC(=O)Cn1cnc2ccccc2c1=O | 24.9%
O=C(CCc1ccccc1)Nc1ccc(NC(=O)C2CC2)nc1 | 25.9%
CCOC(=O)c1c(NC(=S)NC(=O)c2ccco2)sc2c1CCCC2 | 0.4%
CNC(=O)CN1C(=O)c2ccccc2S1(=O)=O | -5.9%
Cc1cc2cc3c(cc2nc1SCC(=O)Nc1c(C)cccc1C)CCC3 | 61.6% (active)
CCOC(=O)c1sc(NC(=O)CSc2ncccn2)c(C#N)c1C | 45.3%
Nc1nonc1-c1noc(-c2ccc(Br)o2)n1 | 2.6%
CCN(Cc1ccccc1)C(=O)CSc1nc(C)cc2c1C(=O)OC2 | -130%
O=C(CCCn1c(=O)oc2ccccc21)Nc1cccnc1 | -30.9%
Cc1cccc(N(CC(O)CN(C)C)S(=O)(=O)c2ccccc2)c1 (stereo unspecified) | 7.4%
Cc1ccccc1/[N+]([O-])=C/c1ccncc1 | 12.4%
Fc1ccc(CSc2nnc(-c3cc4c(s3)-c3ccccc3CC4)o2)cc1 | 52.4% (active)
Cc1nc2cc(NC(=O)NCc3ccccc3)ccc2o1 | -5.6%
CC1(C)CN=C(N2CCN(c3ncnc4sc5c(c34)CCCC5)CC2)S1 | 39.4%
Cc1cc(OCCOc2cccc3cccnc23)c(C)cc1Cl | -170%
O=C(NCCC1=CCCCC1)C1CCN(Cc2cnn(-c3ccccc3)c2-n2cccc2)CC1 | 48.5%
O=C(NCc1ccc(Cl)c(Cl)c1)c1cccnc1 | 14.6%
O=C(NCCCN1CCN(Cc2ccccc2)CC1)C1CCN(S(=O)(=O)N2CCCC2)CC1 | 1.8%
NC(N)=N/N=C/c1ccc(OCc2ccc(Cl)cc2Cl)cc1 | -11.8%
CCOC(=O)CN1C(=O)C(O)(CC(=O)c2ccccn2)c2ccccc21 (stereo unspecified) | 26%
